According to PubChem BioAssay (Tox21):
Records with an inconclusive call do not appear. Entries that show only a call come without a potency. Unmarked numbers belong to inactive results. Activity calls are given as the source filed them. Calls come from the whole dose curve; as a rule, active = well fitted curve in the direction sought with a large enough effect in the repeat runs; inconclusive = weak or mixed curves; inactive = no such curve, though single readings can be large; an effect the other way counts as inactive or inconclusive.

experiment: qHTS RealTime-Glo MT Cell Viability Assay in HEK293 cells - 0 hour (AID 1224880); conditions: RealTime-Glo luminescence; series mostly up to 76.8 µM; note: nearly all actives have a fitted effect of over 45% in size; for activity change, negative = cytotoxicity: top concentration of the series differs between compounds
In short: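 Measured as luminescence from the same continuously cultured HEK293 wells at successive time points (0, 8, 16, 24, 32, 40 h) after compound addition. Reagent present from seeding; dosing at 5 h; incubation 37 C.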
Potency is the fitted concentration of half-maximal effect.

Q: For Brc1c2ccccc2cc2ccccc12, which Potency is on record?
A: inactive

Q: Which Potency does the source give for C[C@H](CCC(=O)O)[C@H]1CC[C@H]2[C@@H]3CC[C@@H]4C[C@H](O)CC[C@]4(C)[C@H]3C[C@H](O)[C@]12C here?
A: inactive

Q: With COC(=O)C1=C(C)NC(COC(N)=O)=C(C(=O)OC(C)C)C1c1cccc(Cl)c1Cl (stereo not drawn) as the molecule, how does the Potency read?
A: 2.68 µM (active)

Q: Which Potency does the source give for CCCCOC(=O)CCCCCCCC(=O)OCCCC here?
A: inactive

Q: Which Potency does the source give for CCN(CC)c1ccc(C(=C2C=CC(=[N+](CC)CC)C=C2)c2cc(S(=O)(=O)O)ccc2S(=O)(=O)[O-])cc1 here?
A: inactive

Q: For C#C[C@]1(O)CC[C@H]2[C@@H]3CCc4cc(OC5CCCC5)ccc4[C@H]3CC[C@@]21C, which Potency is on record?
A: inactive

Q: For CCCCCCCCCCCCCCCCCCOS(=O)(=O)O, which Potency is on record?
A: inactive

Q: Which Potency does the source give for CCC(C)(C)CC here?
A: inactive

Q: With CCOC(=O)NCCOc1ccc(Oc2ccccc2)cc1 as the molecule, how does the Potency read?
A: inactive

Q: Which Potency does the source give for O[C@@H](COc1cccc2ncccc12)CN1CCN(C2c3ccccc3[C@@H]3[C@H](c4ccccc42)C3(F)F)CC1 (stereo partly drawn) here?
A: inactive

Q: For O=[N+]([O-])c1ccc(NCCO)c(OCCO)c1, which Potency is on record?
A: inactive

Q: For CN1CCN(C(c2ccccc2)c2ccccc2)CC1, which Potency is on record?
A: inactive

Q: With O=C(O)c1nc(Cl)c(Cl)c(Cl)c1Cl as the molecule, how does the Potency read?
A: inactive

Q: For O=C(O)C1(C(=O)O)CCC1.[NH2-].[NH2-].[Pt+2], which Potency is on record?
A: inactive

Q: For CCCCCCCCCCCCCCOS(=O)(=O)O, which Potency is on record?
A: inactive

Q: Which Potency does the source give for O=C1C(O)=C(O)C(=O)C(O)=C1O here?
A: inactive

Q: With C/C(=C(\CCOP(=O)(O)O)SC(=O)c1ccccc1)N(C=O)Cc1cnc(C)nc1N as the molecule, how does the activity change, negative = cytotoxicity read?
A: 2.7% [at 6.97 µM]

Q: Which Potency does the source give for C=CC(=O)OCCOCCOCCOCCOC(=O)C=C here?
A: inactive

Q: For CC(=O)c1ccc2c(c1)N(CCCN(C)C)c1ccccc1S2, which Potency is on record?
A: inactive

Q: For CNCCCN1c2ccccc2CCc2ccccc21, which Potency is on record?
A: inactive

Q: For C/C=C(/C(=C/C)c1ccc(OC(C)=O)cc1)c1ccc(OC(C)=O)cc1, which Potency is on record?
A: inactive

Q: With O=C(Cl)c1cc(C(=O)Cl)cc(C(=O)Cl)c1 as the molecule, how does the Potency read?
A: inactive

Q: Which Potency does the source give for NCC(=O)CCC(=O)O here?
A: inactive

Q: With CCCCCCCC#N as the molecule, how does the Potency read?
A: inactive

Q: For CCCCCCCCCCCCN1CCCCCC1=O, which Potency is on record?
A: inactive

Q: Which Potency does the source give for O=C(Nc1ccccc1)c1ccccc1O here?
A: inactive

Q: For CCC(C)O (stereo not drawn), which Potency is on record?
A: inactive

Q: With O=[N+]([O-])c1cccc(S(=O)(=O)O)c1 as the molecule, how does the Potency read?
A: inactive

Q: Which Potency does the source give for CN(C)CCN(Cc1ccccc1)c1ccccn1 here?
A: inactive

Q: Which Potency does the source give for CCNc1cc(O)ccc1C here?
A: inactive

Q: For C#CCN(C)CCCOc1ccc(Cl)cc1Cl, which Potency is on record?
A: inactive

Q: Which Potency does the source give for Nc1cc(C(=O)O)c(O)c(S(=O)(=O)O)c1 here?
A: inactive

Q: Which Potency does the source give for C=C1C(=C/C=C2\CCC[C@]3(C)[C@@H]([C@H](C)/C=C/[C@@H](O)C4CC4)CC[C@@H]23)C[C@@H](O)C[C@@H]1O here?
A: inactive

experiment: A CellTox Green Cytotoxicity Assay to monitor cytotoxicity in HEK293 cells - 32 hour (AID 1224881); conditions: CellTox Green fluorescence; series mostly up to 76.8 µM; note: nearly all actives have a fitted effect of over 40% in size
In short: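 Homogeneous no-lysis format: HEK293 cell suspension mixed with CellTox Green reagent, seeded, incubated 5 h at 37 C/5% CO2, then dosed by pintool with compound in DMSO.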

Q: Which Potency does the source give for Brc1c2ccccc2cc2ccccc12 here?
A: inactive

Q: For COC(=O)C1=C(C)NC(COC(N)=O)=C(C(=O)OC(C)C)C1c1cccc(Cl)c1Cl (stereo not drawn), which Potency is on record?
A: inactive

Q: With CCCCOC(=O)CCCCCCCC(=O)OCCCC as the molecule, how does the Potency read?
A: inactive

Q: For CCN(CC)c1ccc(C(=C2C=CC(=[N+](CC)CC)C=C2)c2cc(S(=O)(=O)O)ccc2S(=O)(=O)[O-])cc1, which Potency is on record?
A: inactive

Q: Which Potency does the source give for C#C[C@]1(O)CC[C@H]2[C@@H]3CCc4cc(OC5CCCC5)ccc4[C@H]3CC[C@@]21C here?
A: inactive

Q: For CCC(C)(C)CC, which Potency is on record?
A: inactive

Q: For CCOC(=O)NCCOc1ccc(Oc2ccccc2)cc1, which Potency is on record?
A: inactive

Q: For O[C@@H](COc1cccc2ncccc12)CN1CCN(C2c3ccccc3[C@@H]3[C@H](c4ccccc42)C3(F)F)CC1 (stereo partly drawn), which Potency is on record?
A: inactive

Q: Which Potency does the source give for O=[N+]([O-])c1ccc(NCCO)c(OCCO)c1 here?
A: inactive

Q: With CN1CCN(C(c2ccccc2)c2ccccc2)CC1 as the molecule, how does the Potency read?
A: inactive

Q: Which Potency does the source give for O=C(O)c1nc(Cl)c(Cl)c(Cl)c1Cl here?
A: inactive

Q: Which Potency does the source give for O=C(O)C1(C(=O)O)CCC1.[NH2-].[NH2-].[Pt+2] here?
A: inactive

Q: With CCCCCCCCCCCCCCOS(=O)(=O)O as the molecule, how does the Potency read?
A: 43.6 µM (active)

Q: Which Potency does the source give for CCCNCC(O)COc1ccccc1C(=O)CCc1ccccc1 (stereo not drawn) here?
A: inactive

Q: With O=C1C(O)=C(O)C(=O)C(O)=C1O as the molecule, how does the Potency read?
A: inactive

Q: Which cytotoxicity increase does the source give for C/C(=C(\CCOP(=O)(O)O)SC(=O)c1ccccc1)N(C=O)Cc1cnc(C)nc1N here?
A: -7.02% [at 6.97 µM]

Q: Which Potency does the source give for C=CC(=O)OCCOCCOCCOCCOC(=O)C=C here?
A: 54.4 µM (active)

Q: Which Potency does the source give for CC(=O)c1ccc2c(c1)N(CCCN(C)C)c1ccccc1S2 here?
A: inactive

Q: With C/C=C(/C(=C/C)c1ccc(OC(C)=O)cc1)c1ccc(OC(C)=O)cc1 as the molecule, how does the Potency read?
A: inactive

Q: With NCC(=O)CCC(=O)O as the molecule, how does the Potency read?
A: inactive

Q: With CCCCCCCC#N as the molecule, how does the Potency read?
A: inactive

Q: Which Potency does the source give for CCCCCCCCCCCCN1CCCCCC1=O here?
A: inactive

Q: Which Potency does the source give for O=C(Nc1ccccc1)c1ccccc1O here?
A: inactive

Q: Which Potency does the source give for CCC(C)O (stereo not drawn) here?
A: inactive

Q: With O=[N+]([O-])c1cccc(S(=O)(=O)O)c1 as the molecule, how does the Potency read?
A: inactive

Q: Which Potency does the source give for CN(C)CCN(Cc1ccccc1)c1ccccn1 here?
A: inactive

Q: For CCNc1cc(O)ccc1C, which Potency is on record?
A: 34.3 µM (active)

Q: For C#CCN(C)CCCOc1ccc(Cl)cc1Cl, which Potency is on record?
A: inactive

Q: Which Potency does the source give for Nc1cc(C(=O)O)c(O)c(S(=O)(=O)O)c1 here?
A: inactive

Q: With C=C1C(=C/C=C2\CCC[C@]3(C)[C@@H]([C@H](C)/C=C/[C@@H](O)C4CC4)CC[C@@H]23)C[C@@H](O)C[C@@H]1O as the molecule, how does the Potency read?
A: inactive
